Source: PubChem BioAssay
This is a sample that favours compounds with a hit; in the whole collection about 14% have one here.
Pf growth 48h: Primary qHTS for delayed death inhibitors of the malarial parasite plastid, 48 hour incubation | P. falciparum luciferase growth in erythrocytes, 48 h | hit rate 5.9% among 310,000 | Potency, µM (highest dose often 28.7 µM), inactives show at the highest dose activity change, negative = inhibition, actives largely listed as inhibitors; also: potency is read from the fitted curve at half-maximal effect
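Cell-based growth assay: transgenic P. falciparum expressing firefly luciferase, cultured in red cells within RPMI 1640 containing 0.5% w/v Albumax, 24 mM bicarbonate and gentamycin. A drop in luciferase activity indicates inhibition.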
LASV entry inh: qHTS for Inhibitors of binding or entry into cells for Lassa Virus | Potency, µM (highest dose often 37.9 µM), inactives show at the highest dose activity change, negative = inhibition, actives largely listed as inhibitors | Lassa virus pseudotype entry inhibition, cell reporter | hit rate 1.2% among 300,000 | AID 540256, 2011; calls by dose curve; tested in HEK293 cells; also: potency is read from the fitted curve at half-maximal effect; nearly all actives have a fitted effect of over 50% in size
MARV entry inh: qHTS for inhibitors of binding or entry into cells for Marburg Virus; Potency, µM (doses to about 37.8 µM), inactives show at the highest dose activity change, negative = inhibition, hits mostly inhibitors; Marburg virus pseudotyped entry inhibition, cell reporter; hit rate 1.8% among 300,000; AID 540276, 2011; calls by dose curve; tested in HEK293 cells; also: potency is read from the fitted curve at half-maximal effect
HCV inh: qHTS Assay for Inhibitors of Hepatitis C Virus (HCV); AID 651820, 2012; hit rate 3.4% among 340,000; Potency, µM (series often up to 41.8 µM), without a hit: top-dose activity change, negative = inhibition, actives largely listed as inhibitors; Huh7.5.1 HCVcc-Cre infection, luciferase reporter, 44 h; also: potency is read from the fitted curve at half-maximal effect
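Reporter virus HCVcc-Cre (~0.5 moi) infects cells exposed to compound; seeding density 1,000 cells/well with 4 h settling beforehand. Luminescence, 15 sec read, taken 44 h post-infection following a 15 min RT substrate incubation.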
Pf growth 96h: Primary qHTS for delayed death inhibitors of the malarial parasite plastid, 96 hour incubation. P. falciparum luciferase reporter growth, 96 h. Potency, µM (series often up to 28.7 µM), for the others: at the top dose activity change, negative = inhibition, actives largely listed as inhibitors. hit rate 6.9% among 320,000. AID 504834, 2011; also: potency is read from the fitted curve at half-maximal effect
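Plates of compound plus infected erythrocytes (2% hematocrit, 0.05% parasitemia final) incubate 96 hours, 37 C, 5% CO2. Detection reagent added; reduced luminescence from the parasites' luciferase reporter flags inhibition.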
HCMV antiviral: qHTS Assay for inhibitors of the human cytomegalovirus (HCMV); HFF cells, HCMV-luciferase reporter, 72 h; stronger effect = lower value; activity change, negative = inhibition, % at 57.5 µM; hit rate 4.5% among 410,000; AID 1259415, 2018; in the data active = activity change below about -60%; inconclusive = no clear call, values can overlap the other calls; inactive = above about -39%
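After 16 h attachment at 37C, HFF cells received test compound and HCMV-luciferase (1 PFU/cell); reporter luminescence read 72 h later, data normalized against buffer-only and known inhibitor Salinomycin.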
The depositor's hits bear a star; [ ] = another dose, or the depositor's remark. Unless noted, calls follow the shape of the dose curve; as a rule, active = well fitted inhibition curve with a large enough effect; inconclusive = small, poorly fitted or top-dose-only effect, or another doubt; inactive = no such curve, though single readings can be large or run the other way. % is scaled to controls: 0 for no effect and ±100 for the full control effect.

COc1ccc(CSc2nnnn2-c2ccccc2)cc1 was read as LASV entry inh inconclusive, MARV entry inh -5.0%, HCV inh -13.1% and HCMV antiviral -19.3.
Screening COc1ccc(-c2csc(N(CCCN(C)C)C(=O)c3ccc(C(C)(C)C)cc3)n2)cc1 returned Pf growth 48h 13.1µM*, LASV entry inh inconclusive, MARV entry inh inconclusive, HCV inh -19.4%, Pf growth 96h 16.0% and HCMV antiviral -25.3.
Screening COc1ccc(N(CC(=O)NCCSc2ccccn2)S(=O)(=O)c2ccccc2)cc1Cl returned Pf growth 48h -37.9%, LASV entry inh inconclusive, MARV entry inh -27.5%, HCV inh inconclusive, Pf growth 96h 38.2% and HCMV antiviral -15.4.
Screening COC(=O)C[C@H]1C[C@@H]2c3cc(NS(=O)(=O)c4cccc(OC)c4)ccc3O[C@@H]2[C@@H](CO)O1 returned HCMV antiviral -21.6.
O=C(Nc1ccc(N2CCOCC2)c(Cl)c1)c1ccc2c(c1)OCCO2 was read as Pf growth 48h inconclusive, HCV inh 11.2µM*, Pf growth 96h -5.2% and HCMV antiviral -61.4*.
`CCc1ccc(NC(=O)c2ccc(F)c(S(=O)(=O)NCc3ccc(Cl)c(Cl)c3)c2)cc1` gave LASV entry inh inconclusive and HCMV antiviral 53.7.
`Cc1c(Cl)cccc1-c1ccc(CNc2ccc3[nH]c(=O)[nH]c3c2)o1` gave LASV entry inh 8.5%[46.1 µM], MARV entry inh -3.4%[46.1 µM] and HCMV antiviral -23.4.
Screening C=CCn1c(-c2cccc(OC)c2OC)n[nH]c1=S returned Pf growth 48h -19.1%, LASV entry inh -26.3%, MARV entry inh inconclusive, HCV inh inconclusive, Pf growth 96h -41.5%[1.15 µM] and HCMV antiviral -69.6*.
Screening COc1cccc(CNC(=S)Nc2ccc3c(c2)c(=O)n(C)n3Cc2ccccc2)c1 returned HCMV antiviral -7.7.
Screening CC(=O)Nc1ccc(S(=O)(=O)NC(CSc2ccc(C(=O)O)cc2[N+](=O)[O-])C(=O)O)cc1 (stereo not drawn) returned Pf growth 48h 3.2%, HCV inh 14.9%, Pf growth 96h 6.5% and HCMV antiviral -39.2.
For CCCCn1c(N)c(N(CCC(C)C)C(=O)c2[nH]c(C)c(C(=O)OCC)c2C)c(=O)[nH]c1=O the results were Pf growth 48h -31.4%, LASV entry inh 0.7%, MARV entry inh 19.5%, HCV inh 4.7%, Pf growth 96h inconclusive and HCMV antiviral 1.0.
COc1ccccc1N1CCN(C(=O)c2nc(SC)ncc2Cl)CC1 was read as LASV entry inh inconclusive, MARV entry inh -19.4%[46.1 µM] and HCMV antiviral 21.2.
Screening CC(=O)Nc1cccc(NC(=O)C(=O)NCC(c2ccco2)N2CCc3ccccc3C2)c1 (stereo not drawn) returned Pf growth 48h 11.7µM*, LASV entry inh -17.9%, MARV entry inh inconclusive, HCV inh inconclusive, Pf growth 96h inconclusive and HCMV antiviral inconclusive.
CC1CCCC(C)N1C(=O)CCN1C(=O)C2C3C=CC(C3)C2C1=O (stereo not drawn) was read as Pf growth 48h 26.8%, HCV inh 14.8%, Pf growth 96h 1.65µM* and HCMV antiviral -22.9.
For O=C(Nc1ccccc1O)c1ccccc1O the results were Pf growth 48h inconclusive, LASV entry inh inconclusive, MARV entry inh inconclusive, HCV inh -28.8%, Pf growth 96h 7.1% and HCMV antiviral -8.4.
For CCOC(=O)C1=C(Nc2ccccc2)CC(C)(O)C(C(=O)OCC)C1c1ccccc1 (stereo not drawn) the results were Pf growth 48h inconclusive, LASV entry inh 8.0%, MARV entry inh 2.8%, HCV inh 0.3%, Pf growth 96h inconclusive and HCMV antiviral 15.5.
For CCc1nn(C(C)C(=O)NC2CCCCCC2)c(=O)c2cc3occc3n12 (stereo not drawn) the results were Pf growth 48h -2.3%, LASV entry inh 18.0%[46.1 µM], MARV entry inh 20.6%[46.1 µM], HCV inh 10µM*, Pf growth 96h 115.7% and HCMV antiviral inconclusive.
Screening COc1ccccc1-c1nc(C#N)c(N2CCc3ccccc3C2)o1 returned Pf growth 48h -29.6%, LASV entry inh 4.9%, MARV entry inh inconclusive, HCV inh 11.2µM*, Pf growth 96h inconclusive and HCMV antiviral -17.0.
Screening O=C1OC2(CCCCC2)CC2=C1C1O[C@](CCCCN3C(=O)c4ccccc4C3=O)(Cc3ccccc31)O2 returned Pf growth 48h 1.51µM* and Pf growth 96h inconclusive.
Screening Cc1c(/C=N/NC(=O)c2cc(=O)[nH]c(=O)[nH]2)c2ccccn2c1C(=O)c1ccccc1 returned Pf growth 48h 3.29µM*, LASV entry inh -5.4%, MARV entry inh 1.6%, HCV inh 13.2% and HCMV antiviral -18.2.
For COCCn1nnnc1C(c1cc2c(C)cc(C)cc2[nH]c1=O)N1CCCCCC1 (stereo not drawn) the results were Pf growth 48h 11.7µM*, LASV entry inh inconclusive, MARV entry inh -18.5%, HCV inh -7.2% and Pf growth 96h 7.2%.
For COc1cccc(C(=O)c2sc(NC(C)C)nc2N)c1 the results were Pf growth 48h inconclusive, LASV entry inh 8.8%, MARV entry inh inconclusive, HCV inh inconclusive, Pf growth 96h inconclusive and HCMV antiviral -96.8*.
For CN(CCc1ccccc1)C(=O)c1ccc(NC(=O)Cc2ccc(NC(=O)C3CCN(C(=O)C4CCC4)CC3)cc2)cc1 the results were HCV inh -6.5% and HCMV antiviral -34.7.
For O=c1c2ccccc2nc(/C=C/c2ccccc2)n1-c1ccc(O)cc1 the results were Pf growth 48h 12.2%[0.00184 µM], LASV entry inh inconclusive, MARV entry inh inconclusive, HCV inh inconclusive, Pf growth 96h inconclusive and HCMV antiviral -88.1*.
`COc1ccc(-c2noc(CN(C)Cc3ccccc3)n2)cc1` gave Pf growth 48h 20.7%, HCV inh 5.0%, Pf growth 96h inconclusive and HCMV antiviral 50.1.
CCOC(=O)c1c(-c2ccccc2)csc1NC(=O)/C(C#N)=C/c1ccc(OC)c(OC)c1 was read as Pf growth 48h 8.6%, LASV entry inh 10.0%, MARV entry inh -10.4%, HCV inh -2.2%, Pf growth 96h 8.3% and HCMV antiviral 28.2.
